# Source: PubChem BioAssay AID504373 (National Center for Advancing Translational Sciences (NCATS), 2011)
# “And” between values parts separate entries of the source, which are not always exact repeats. Equal entries are not always repeated. Records with an inconclusive call do not appear. More than one record can exist for a structure, and the calls need not agree. The source made the active and inactive calls.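 How the source made its calls: active means fewer circulating green fluorescent tagged thrombocytes in treated fish, with no visible harm to the embryos; inconclusive means compound visibly harmful to the embryos; inactive means no drop in circulating tagged thrombocytes.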
# Experiment: qHTS Assay for Compounds Blocking the Interaction Between CBF-beta and RUNX1 for the Treatment of Acute Myeloid Leukemia: Zebrafish assay for Hematopoiesis, SAR for Probe
# Conditions: GFP-cd41 zebrafish embryos, microscopy, 5 days, at 10 uM, stronger effect = lower value
# From the text: NIH Chemical Genomics Center [NCGC] NIH Molecular Libraries Probe Production centers Network [MLPCN] MLPCN Grant: X01MH083259-01 Assay Submitter (PI): Paul Liu NCGC Assay Overview: Core Binding Factor (CBF) abnormalities are associated with 20-25% of all acute myeloid leukemias (AML), of which 5-10% are further sub classified as acute myelomonocytic leukemia with eosinophilia, also known as M4Eo in the FAB classification scheme. This subtype of leukemia is usually associated with chromosome 16 inversion (p13:q22). Chromosome 16 inversion results in formation of the fusion oncogene CBFB-MYH11, which encodes the fusion protein CBF-beta-SMMHC. […] It has been hypothesized that the interference of CBF-beta and RUNX1 binding could have therapeutic implications for patients with CBF mediated leukemias. We developed a CBF-beta and RUNX1 binding assay in AlphaScreenTM format and optimized it for high throughput screening to search for inhibitors. The goal of this project is to screen MLPCN's compound collection (MLSMR) for identifying the inhibitors of the interaction between CBF-beta and RUNX1 proteins as research probes. If these probes work well in the animal models, the ultimate goal of this project is to development a new drug treatment for this disease. […] These fish contain a genomic modulation where GFP has been fused to cd41, a marker for thrombocytes, and thus circulating thrombocytes can be easily imaged in anesthetized fish.
# Assay protocol: GFP-cd41 zebrafish were kindly provided by the Liu lab. Zebrafish embryos were incubated with compound (<0.1% DMSO final) at 48 hours post fertilization, for 5 days. Embryos were manually scored under a microscope with GFP illumination for circulating GFP-tagged thrombocytes. Keywords: MLSMR, MLPCN, NIH Roadmap, qHTS, NCGC, Core binding factor, CBF, CBF-beta, Acute myeloid leukemia
row,SMILES,fish with circulating GFP thrombocytes [%]
1,CN(C)CC(=O)Nc1ccc(Cl)cc1C(=O)c1ccc[nH]1,70
2,NCCCC(=O)Nc1ccc(Cl)cc1C(=O)c1ccc[nH]1,93.3

# Same assay, conditions: GFP-cd41 zebrafish embryos, microscopy, 5 days, at 25 µM, stronger effect = lower value
row,SMILES,fish with circulating GFP thrombocytes
1,Nc1ccc(Cl)cc1C(=O)c1ccc[nH]1,83.3% (active)
2,NCCC(=O)Nc1ccc(Cl)cc1C(=O)c1ccc[nH]1,100% (inactive)
3,N[C@@H](CCC(=O)O)C(=O)Nc1ccc(Cl)cc1C(=O)c1ccc[nH]1,100% (inactive)
4,CC(C)[C@H](N)C(=O)Nc1ccc(Cl)cc1C(=O)c1ccc[nH]1,100% (inactive)
5,CC(=O)Nc1ccc(Cl)cc1C(=O)c1ccc[nH]1,70.8% (active) and 100% (inactive)
6,N[C@@H](CC(=O)O)C(=O)Nc1ccc(Cl)cc1C(=O)c1ccc[nH]1,100% (inactive)
7,CNCc1nc(-c2ccc[nH]2)c2cc(Cl)ccc2n1,100% (inactive)
8,N[C@H](C(=O)Nc1ccc(Cl)cc1C(=O)c1ccc[nH]1)c1ccccc1,100% (inactive)
9,NCCCC[C@H](N)C(=O)Nc1ccc(Cl)cc1C(=O)c1ccc[nH]1,100% (inactive)
10,N[C@@H](Cc1ccccc1)C(=O)Nc1ccc(Cl)cc1C(=O)c1ccc[nH]1,100% (inactive)
11,C[C@@H](N)C(=O)Nc1ccc(Cl)cc1C(=O)c1ccc[nH]1,100% (inactive)
12,NC(=O)C[C@H](N)C(=O)Nc1ccc(Cl)cc1C(=O)c1ccc[nH]1,100% (inactive)
13,CC(C)(N)C(=O)Nc1ccc(Cl)cc1C(=O)c1ccc[nH]1,100% (inactive)
14,NC(N)=NCCC[C@H](N)C(=O)Nc1ccc(Cl)cc1C(=O)c1ccc[nH]1,100% (inactive)
15,NCC(=O)Nc1ccc(Cl)cc1C(=O)c1ccc[nH]1,100% (inactive)
16,CN(C)CC(=O)Nc1ccc(Cl)cc1C(=O)c1ccc[nH]1,59.4% (active)
17,C[C@H](N)C(=O)Nc1ccc(Cl)cc1C(=O)c1ccc[nH]1,100% (inactive)
18,CCC(=O)Nc1ccc(Cl)cc1C(=O)c1ccc[nH]1,100% (inactive)
19,NCCCC(=O)Nc1ccc(Cl)cc1C(=O)c1ccc[nH]1,100% (inactive)
20,N[C@H](Cc1ccccc1)C(=O)Nc1ccc(Cl)cc1C(=O)c1ccc[nH]1,100% (inactive)
21,O=C(c1ccc[nH]1)c1cc(Cl)ccc1NC(=O)[C@@H]1CCCN1,100% (inactive)
22,CNCC(=O)Nc1ccc(Cl)cc1C(=O)c1ccc[nH]1,100% (inactive)

# Same assay, conditions: GFP-cd41 zebrafish embryos, microscopy, 5 days, at 50 uM, stronger effect = lower value
row,SMILES,fish with circulating GFP thrombocytes [%]
1,Nc1ccc(Cl)cc1C(=O)c1ccc[nH]1,70.8
2,CC(=O)Nc1ccc(Cl)cc1C(=O)c1ccc[nH]1,66.7
